For 64 compounds, Potency results are on record in PubChem BioAssay AID686979 (National Center for Advancing Translational Sciences (NCATS), 2013).

Molecules are shown by their SMILES. In all, about 420,000 compounds went through this assay and about 50,000 (12%) were called active. Where a call stands in place of a potency, no number is given. Not shown: some 26% with an inconclusive outcome. Calls come from the whole dose curve; as a rule, active = well fitted inhibition curve with a large enough effect; inconclusive = small, poorly fitted or top-dose-only effect; inactive = flat fitted curve, though single readings scatter. For the sample, actives were picked, then their nearest neighbours and some compounds at random.
Potency is the fitted concentration of half-maximal effect.

A short description of the assay: qHTS for Inhibitors of human tyrosyl-DNA phosphodiesterase 1 (TDP1): qHTS in cells in presence of CPT. Note: nearly all actives have a fitted effect of over 55% in size. The following applies: chicken DT40 Tdp1-/-;hTDP1 cells + 20 nM CPT, ATP luminescence, 48 h; series mostly up to 46.2 µM. In outline: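 Chicken DT40 Tdp1-/- cells complemented with human TDP1, 400 cells/well, exposed to compounds plus 20 nM camptothecin for at least 48 h at 37 C; viability read as ATP content by CellTiter-Glo luminescence.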
In the case of `Cc1ccc2nc(Nc3ncc4c(n3)CC(C)(C)CC4=O)nc(C)c2c1`, the Potency result is “inactive”.
Regarding `CCOC(=O)COc1ccc([N+](=O)[O-])cc1`, the Potency entry is “inactive”.
Then `FC(F)(F)c1ccnc(Oc2ccc(C3=NCCS3)cc2)c1`, with “inactive”; and `COc1ccc(NC(=O)C(=O)NCc2ccco2)cc1`, with “inactive”.
Turning to `NC(=O)c1cc2ccccc2o/c1=N/NC(=O)c1cccc(F)c1`, the Potency result is “inactive”.
Turning to `COc1cc2c(cc1OC)C(Cc1cc(OC)c(OC)cc1[N+](=O)[O-])=NCC2`, the Potency was 5.17 µM (active).
Then `CCCCCC(O)(CCN1CCCCC1)c1ccccc1` (centres undefined), with “inactive”.
Then `C/C(=N\NC(=O)COc1c(C)cccc1C)c1cccs1`, with “inactive”.
In the case of `O=C(CCn1c(=O)c2ccccc2n(Cc2ccc(Cl)cc2)c1=O)NCc1ccc2c(c1)OCO2` it was “inactive”; in that of `COc1ccccc1N1CCN(CCCNC(=O)c2cnn(-c3ccccc3Cl)c2C2CCN(C(=O)OC(C)(C)C)CC2)CC1`, 8.2 µM (active); in that of `C=CC[C@H](CC(=O)OC(C)(C)C)C(=O)OC[C@H]1CCCN1C(=O)[C@H](CC=C)CC(=O)N(CCO)Cc1ccccc1`, 16.4 µM (active).
`C=CC[C@@H](CC(=O)N[C@H](CO)Cc1ccccc1)C(=O)N[C@@H](COC(=O)[C@@H](CC=C)Cc1ccc(F)cc1)Cc1c[nH]c2ccccc12`: the Potency was 16.4 µM (active).
Take `CCn1c(SCC(=O)N/N=C/C=C/c2ccccc2[N+](=O)[O-])nnc1-c1ccccc1`: the Potency entry is “inactive”.
Then `Cc1c(Cl)cccc1NC(=O)NCc1ccc(C)n1C`, with “inactive”; and `S=C(NCc1cccnc1)Nc1ccc(Cl)cc1Cl`, with “inactive”; and `C=CCC1(CC=C)CCCN1C(=O)CC1C(=O)NCCN1Cc1ccccc1OC` (centres undefined), with “inactive”.
Then `Cc1csc(NC(=O)C2=COCCO2)n1`, with “inactive”; and `CCNC(=O)N1CCN(S(=O)(=O)c2ccc3c(c2)OCCCO3)CC1`, with “inactive”; and `O=C1COc2ccc(C(=O)COC(=O)CCOc3ccccc3)cc2N1`, with “inactive”.
Then `COc1cc(OC)cc(C(=O)Nc2ccc(-c3nc4ccccc4o3)c(O)c2)c1`, with 18.4 µM (active); and `CCOc1ccc(NC(=O)CN(C)C(=O)c2cccc(S(=O)(=O)N3CCCC3)c2)cc1OCC`, with “inactive”; and `O=C(Nc1ccccn1)C1CCN(S(=O)(=O)c2ccc3c(c2)OCCO3)CC1`, with “inactive”.
Regarding `O=C(NCc1nnc(SCC(=O)N2CCCc3ccccc32)o1)c1ccccc1F`, the Potency entry is “inactive”.
Then `CC(C)(C)N(Cc1ccccc1)C(=O)c1ccncc1`, with “inactive”.
In the case of `NC(=O)c1ccc(NC(=O)COC(=O)c2c3c(nc4ccccc24)/C(=C\c2ccc4c(c2)OCO4)CCC3)cc1` it was 11.6 µM (active); in that of `O=C(c1ccc(S(=O)(=O)N2CCOCC2)cc1)N1CCN(c2ccccc2)CC1`, “inactive”.
In the case of `Cc1nnc(SCc2cc(=O)c3cc(F)ccc3[nH]2)n1C` it was “inactive”; in that of `CSc1ccccc1NC(=O)Cc1ccc(Br)cc1`, “inactive”; in that of `Cc1cccc(C)c1NC(=O)N1CC=C(n2c(=O)[nH]c3ccccc32)CC1`, 14.6 µM (active).
Regarding `COC(=O)C(C)N=Cc1ccccc1` (centres undefined), the Potency result was “inactive”.
In the case of `COCCNC(=O)c1ccc(Cn2c(SCC(=O)NCC3CCCO3)nc3ccc(Br)cc3c2=O)cc1` (centres undefined) it was “inactive”; in that of `CN1c2ccc([N+](=O)[O-])cc2C(C)(C)C12C=Cc1cc(C(=O)O)ccc1O2` (centres undefined), “inactive”; in that of `CCOC(=O)CSc1nnc(CNc2ccc(F)cc2)o1`, “inactive”.
Then `CCc1cc(=O)oc2c(C)c(OCC(=O)NCCN3CCOCC3)ccc12`, with 23.1 µM (active); and `CCCCN(C(=O)CSCC(=O)Nc1ccc(OC)cc1)c1c(N)n(CCC)c(=O)[nH]c1=O`, with “inactive”; and `CC1(C(=O)NCc2cccc3ccccc23)CCN1Cc1ccc(-c2ccccc2)o1` (centres undefined), with 23.1 µM (active).
With `COc1cc(NC(=O)CCNC(=O)Cn2ccc3ccccc3c2=O)cc(OC)c1OC`, the Potency result was “inactive”.
Take `Cn1c(=O)c2c(SCC(=O)N3CCc4ccccc43)nc(-c3ccc(Cl)cc3)nc2n(C)c1=O`: the Potency entry is “inactive”.
Then `Cc1ccc(N(C(=O)c2snc(C(N)=O)c2N)C(C(=O)NCC2CCCO2)c2c[nH]c3ccccc23)cc1` (centres undefined), with 4.61 µM (active).
In the case of `S=C(NCCc1ccccc1)N1CCCCC1` it was “inactive”.
In the case of `CN(Cc1ccc(F)cc1Cl)S(=O)(=O)c1cccs1`, the Potency entry was “inactive”.
In the case of `CC(C)C(=O)Nc1ccc2c(c1)oc1ccccc12` it was “inactive”; in that of `COc1ccc(C)cc1Nc1nc2ccccc2c2nnc(C)n12`, “inactive”.
Then `O=c1[nH]n2c(=O)c3c([nH]c2c1N=Nc1ccccc1)CCC3`, with “inactive”.
In the case of `CCNC(=S)N1CCN(S(=O)(=O)c2ccc(Cl)s2)CC1` it was “inactive”.
As for `Cc1cc(Nc2ccc(C)c(C)c2)n2ncnc2n1`, the Potency entry was “inactive”.
Then `COc1ccc(/C=N/NC(=O)c2ccc3c(c2)OCCO3)c(OC)c1`, with “inactive”; and `Cc1ccc(S(=O)(=O)N2CCC(C(=O)N3CCCCCCC3)CC2)cc1`, with 20.6 µM (active); and `O=C(NCCC1=CCCCC1)c1ccc(-n2cncn2)cc1`, with “inactive”.
On to `COc1ccc(C2Nc3ccc(NC(=O)COC(C)=O)cc3C(=O)N2Cc2ccccc2)cc1COc1ccc(NC(C)=O)cc1` (centres undefined), for which the Potency is 17.8 µM (active).
Then `CC1C(=O)Nc2ccccc2N1C(=O)c1c(F)cccc1F` (centres undefined), with “inactive”.
Then `COc1cccc(N(C(=O)CNC(=O)c2ccco2)C(C(=O)NC2CCCCC2)c2cccnc2)c1` (centres undefined), with “inactive”; and `CCC(=O)N1CCc2cc(S(=O)(=O)NC(C(=O)N3CCc4ccccc4C3)C(C)C)ccc21` (centres undefined), with “inactive”; and `O=C(NCC1CCCO1)c1cc2c(s1)CCCC2` (centres undefined), with “inactive”.
Then `C/C(=N\NC(N)=S)c1ccncc1`, with “inactive”.
In the case of `COC(=O)c1ccccc1C(=O)NCc1nc(N2CCCC2)c2cccc(C)c2n1`, the Potency result was “inactive”.
In the case of `O=S(=O)(NCCCN1CCOCC1)c1ccc(F)c(Cl)c1` it was “inactive”; in that of `COc1ccc(CCNC(=O)c2ccccc2-c2ccccc2C(=O)O)cc1OC`, “inactive”; in that of `Cc1ccc(N2C(=O)C(CC(=O)Nc3cccc(F)c3)N(CCc3ccncc3)C2=O)cc1` (centres undefined), “inactive”.
In the case of `O=C(Nc1ccc(F)cc1)c1cc2c(s1)CCCC2` it was “inactive”.
As for `COc1ccccc1NC(=O)C1=C(C)Nc2ncnn2C1c1sccc1C` (centres undefined), the Potency entry was “inactive”.
Then `O=[N+]([O-])c1ccc(N2CCN(CC(O)COc3ccccc3)CC2)cc1` (centres undefined), with 20.6 µM (active).
Then `CC(C)C(=O)Nc1c2c(nn1-c1ccccc1)CSC2`, with “inactive”; and `COc1cccc(NC(=O)C(C)Oc2ccccc2)c1` (centres undefined), with “inactive”.
